Compounds without any hit were thinned out: in the full panel of roughly 79,000, 15% have a hit. Rule as the data show it: active = growth inhibition above about 70%; inactive = the rest.
How the values were obtained:
[1] = NCI Yeast Anticancer Drug Screen. Data for the rad50 strain (AID 155);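 also: 0% = growth of vehicle-only cultures of the same strain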; conditions: S. cerevisiae rad50 strain growth inhibition; at 50.0 µM; hits give high values
Procedure, shortened: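 Growth of the mutant yeast was measured after compound exposure and referenced to vehicle-treated cultures.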

[2] = NCI Yeast Anticancer Drug Screen. Data for the mec2-1 strain (AID 157); conditions: S. cerevisiae mec2-1 strain, at 50.0 µM, hits give high values
Procedure, shortened: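 Test agents were screened against the mec2-1 yeast strain, with defined DNA repair or cell cycle alteration. Growth was scored as inhibition against vehicle-only controls.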

[3] = NCI Yeast Anticancer Drug Screen. Data for the sgs1 mgt1 strain (AID 161);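 also: 0% = growth of cultures given vehicle only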; conditions: S. cerevisiae sgs1 mgt1 strain, at 50.0 µM, hits give high values
Procedure, shortened: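 Read-out: growth inhibition vs vehicle controls. Cells: mutant yeast strain deficient in DNA damage repair.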

[4] = NCI Yeast Anticancer Drug Screen. Data for the cln2 rad14 strain (AID 165);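 also: 0% = growth equal to vehicle treated cultures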; conditions: S. cerevisiae cln2 rad14 strain, at 50.0 µM, hits give high values
Procedure, shortened: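 Growth of compound-exposed yeast (cln2 rad14 genotype) measured and expressed as inhibition relative to vehicle.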

[5] = NCI Yeast Anticancer Drug Screen. Data for the bub3 strain (AID 167); conditions: S. cerevisiae bub3 mutant strain, at 50.0 µM, hits give high values
Procedure, shortened: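 Whole-cell yeast assay. The mutant strain was incubated with compounds, and growth inhibition was determined by comparison with vehicle-treated cells.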

[6] = NCI Yeast Anticancer Drug Screen. Data for the mlh1 rad18 strain (AID 175); conditions: S. cerevisiae mlh1 rad18 strain growth inhibition; at 50.0 µM; hits give high values
Procedure, shortened: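 In this whole-cell yeast screen, a strain with altered DNA damage repair is challenged with compound, and its growth is measured against matched vehicle-treated controls.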

Measured: growth inhibition

O=C1CSC(c2ccccc2C(F)(F)F)N1c1nncs1 (centres undefined)
inactive: [1] 18.4% | [2] 1% | [3] 11.6% | [4] -46% | [5] -39.2% | [6] 9.8%

C=C(CN(CC)CC)C1(c2ccccc2)CC2(CCCC2)C(=O)O1 (centres undefined)
inactive: [1] 20.9% | [2] 23.9% | [3] 1.15% | [4] 3.6% | [5] 10.2% | [6] 5.65%

CCCCCCCNc1nc(N)nc(Cl)n1
inactive: [1] -0.15% | [2] -4.6% | [3] 5.75% | [4] 8.75% | [5] -9.4% | [6] 10.9%

COC(=O)C1(CC(=O)Cc2ccccc2)NC(=S)NC(=O)C1C#N (centres undefined)
inactive: [1] 8.45% | [2] -7.7% | [3] -12.2% | [4] -12.1% | [5] -29.1% | [6] 4.8%

O=C(O)CCCc1ccc(Oc2ccccc2)cc1
inactive: [1] -6.05% | [2] -15.3% | [3] 22% | [4] -8.85% | [5] -5% | [6] -6.6%

CCOc1ccc(C(=O)C=O)cc1
inactive: [1] 11.6% | [2] -5.65% | [3] 11.4% | [4] -0.7% | [5] 9.55% | [6] 27.2%

Cc1c(Cl)cccc1NC(=O)OCCCc1ccccc1
inactive: [1] 1.5% | [2] 10.2% | [3] 15.6% | [4] -9.45% | [5] 9.35% | [6] 10.2%

CC(C)(CC(=O)Nc1ccccc1)C(=O)O
inactive: [1] -11.8% | [2] -7.05% | [3] -19.4% | [4] -12.1% | [5] -56.9% | [6] -0.4%

C(=C\c1cc(-c2ccc3ccccc3n2)nc2ccc3ccccc3c12)/c1ccc2ccccc2n1
inactive: [1] 9.7% | [2] -1.4% | [3] 26.9% | [4] 28.9% | [5] 25.5% | [6] -11.2%

CCCCCCCCCc1cc(=O)c2ccc(OCc3ccccc3)cc2o1
inactive: [1] -42.5% | [2] -28.6% | [3] -21.1% | [4] -11.2% | [5] -28.6% | [6] -42%

CSCCC(NC(=O)c1ccccc1)C(=O)O (centres undefined)
inactive: [1] -2.95% | [2] -15% | [3] 1.35% | [4] 3.85% | [5] 3.3% | [6] -10.6%

Cc1nc(N)nc2ccccc12
inactive: [1] 3.15% | [2] -25.3% | [3] -16% | [4] -5.8% | [5] -7.9% | [6] -16.1%

COc1ccc(Nc2nc(NS(=O)(=O)c3cc(C)c(Cl)cc3S)n[nH]2)cc1
inactive: [1] 23.4% | [2] 27.9% | [3] 3.65% | [4] 24.9% | [5] 16.9% | [6] -4.9%

C(CCN1CCOCC1)CN1CCOCC1
inactive: [1] -3.4% | [2] 4.5% | [3] 0.45% | [4] -4.1% | [5] -10.7% | [6] 1.15%

CC(C)(CCCOc1ccccc1)/C(=N/O)c1ccccc1
inactive: [1] 14.1% | [2] 5.6% | [3] -14.9% | [4] 21.6% | [5] 11.6% | [6] -14.5%

CCCCOC(=O)c1ccc(NC(=O)Nc2ccc(SC)cc2)cc1
inactive: [1] -4.05% | [2] 1.8% | [3] 19.2% | [4] -8.75% | [5] 19.8% | [6] -13.1%

CC(C(=O)O)N(C)C(=O)c1cnc2ccccc2n1 (centres undefined)
inactive: [1] -0.1% | [2] -1.15% | [3] -1.5% | [4] 23% | [5] 18.6% | [6] -2%

CNCCC1CCCCCC1
inactive: [1] 1.8% | [2] 5.45% | [3] -1.15% | [4] -13.5% | [5] 10.9% | [6] -2.8%

Cc1ccc2c(=O)[nH]cnc2c1
inactive: [1] -10.4% | [2] -23.2% | [3] 4.45% | [4] -7.6% | [5] 2% | [6] -2.15%

From PubChem BioAssay (NCI)
